The source of these data is PubChem BioAssay (NCI).

About 83,000 compounds went through this panel and 20% of them were active in at least one assay; those are over-represented in the sample as a whole.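 Negative percent growth values reflect cell death: -40 means 40% of the cells present at the start died, and -100 means all died.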 Unmarked numbers belong to inactive results. Calls of active or inactive are those of the source. The calls were made as follows: active = growth percent below 10; inactive = the rest.

Holding throughout (test): NCI-60 one-dose screen, 48 h (100 = growth as untreated, 0 = no growth, -100 = all killed)
Details in all cases: 10 µM unless noted

The subject of test [1] is HCT-15 colon.
Test [2] relates to HT29 colon.
The test system of test [3] is SNB-75 CNS.
For test [4], the system named is SNB-19 CNS.
Test [5] deals with U251 CNS.
In test [6] the test system is PC-3 prostate.
Test [7] relates to SK-MEL-5 melanoma.
Test [8] concerns UACC-62 melanoma.
For test [9], the system named is LOX IMVI melanoma.
Test [10] deals with SK-MEL-28 melanoma.

`CC1COc2c(N3CCN(C)CC3)c(F)cc3c(=O)c(C(=O)N/N=C/c4cc[nH]c4)cn1c23` (stereo not given): the growth in test [1] is 47.1%; in [2], 14.6%; in test [3] it was 74.4%; in [4], 9.01% (active); in test [5] it was -41.6% (active); in test [6] it was 27.9%. Moreover, the growth in [7] is 25.3%; in test [8], 76%; in test [9], -88.5% (active); in test [10], 57.3%.

As for `CC(C)C[C@H]1C(=O)O[C@H](C(C)C)C(=O)N(C)[C@@H](C(C)C)C(=O)O[C@H](C(C)C)C(=O)N(C)[C@@H](C(C)C)C(=O)O[C@H](C(C)C)C(=O)N1C`, the growth is 16.6% in test [1]; 8.39% (active) in test [2]; 7.5% (active) in test [3]; 22.4% in test [4]; 14.1% in test [5]; 14.5% in [6]. Besides, the growth in test [7] is -32% (active); in test [8] it was 9.49% (active); in test [9], 9.57% (active); in test [10], 38.2%.

On to `CCOC(=O)Nc1ccc(-c2nc(-c3cccc(O)c3)c(-c3ccnc(Br)c3)[nH]2)cc1`, for which the growth is 30.7% in test [1]; 34.3% in test [2]; 14.7% in test [3]; 44.7% in test [4]; 29.6% in test [5]; 4.92% (active) in [6]. In addition, the growth is 23.6% in [7], 24.3% in [8], 14.5% in test [9] and 46.9% in test [10].

Regarding `CC[C@]12C=CCN3CC[C@]4(C(=C(C(=O)OC)C1)Nc1cc5c(cc14)[C@@H]1[C@H](O5)[C@@H](O)[C@@]4(CC)CC(C(=O)OC)=C5Nc6cc(OC)ccc6[C@@]56CCN1[C@@H]46)[C@@H]32`, the growth in [1] is -19.9% (active); in [2], 2.83% (active); in test [3], 21.1%; in test [4], 3.1% (active); in test [5], 3.18% (active); in [6], 9.02% (active). Further, the growth in test [7] is -2.36% (active); in test [8] it was 8.98% (active); in test [9] it was -85.9% (active); in test [10], 1.92% (active).

For the compound `Cc1cccc(NC(c2cc3cccc4ccc5cccc2c5c43)c2nnnn2C(C)(C)C)c1C` (stereo not given), the growth in test [1] is 88.7%; in test [2], 82.1%; in [3], 93.7%; in test [4] it was 91.1%; in test [5], 95.3%; in test [6], 77.5%. For the same compound, the growth is 97.4% in test [7], 62.3% in [8], 80.2% in test [9] and 102% in [10].

Turning to `COC(=O)Nc1ccc(-c2nc(-c3cccc(O)c3)c(-c3ccnc(Br)c3)[nH]2)cc1`, the growth in [1] was 51%; in test [2], 73.7%; in test [3] it was 3.12% (active); in test [4], 56.2%; in test [5] it was 47%; in test [6] it was 23.7%. Besides, the growth in test [7] is 61.2%; in [8], 23.7%; in [9], 38%; in [10] it was 58.7%.

In the case of `CC1(C)CC[C@]2(C(=O)O)CC[C@]3(C)C(=CCC4[C@@]5(C)C[C@@H](O)[C@@H]6OC(c7cccc([N+](=O)[O-])c7)OC[C@@]6(C)C5CC[C@]43C)C2C1` (stereo not given in full), the growth was 37.6% in test [1]; 59% in [2]; 84.4% in test [3]; 61.9% in test [4]; 41.5% in [5]; 65% in [6]. In addition, the growth was 64.5% in test [7], 69.2% in [8], 42.7% in test [9] and 87.4% in test [10].

For `COC(=O)c1c(C(=O)OC)c2n(CC(=O)Nc3cccc4cccnc34)c3ccccc3n2c1C(=O)c1ccc(C)cc1`, the growth is 97.6% in [1]; 102% in test [2]; 101% in test [3]; 91.1% in test [4]; 97.7% in test [5]; 82.5% in test [6]. The growth was 96.4% in [7], 84.6% in [8], 98.9% in test [9] and 110% in test [10].

On to `O=C(N/N=C\c1ccc(Cl)cc1)c1ccc2nc(-c3ccc(Br)cc3)[nH]c2c1`, for which the growth was -25.2% (active) in test [1]; -52% (active) in test [2]; 49.9% in [3]; 5.18% (active) in test [4]; -70.6% (active) in test [5]; -23.7% (active) in test [6]. Further, the growth in test [7] is 22.2%; in test [8], 8.2% (active); in [9], -80.5% (active); in [10], -14.7% (active).

In the case of `CCOC(=O)c1c(Nc2ccccc2)nn2c(-c3ccc(OC)c(OC)c3)ccnc12`, the growth in test [1] is 18.4%; in test [2], 62.3%; in [3] it was 68.7%; in [4], 80.1%; in [5], 60.6%; in test [6] it was 39.1%. The growth in test [7] was 32.4%; in test [8], 77.1%; in test [9], 37.6%; in [10] it was 65.8%.

For the compound `Cn1cc2c(c1)-c1c(sc3nc(-c4ccc(NC(=O)Nc5cc(C(C)(C)C)on5)cc4)cn13)CC2`, the growth in test [1] was 12.2%; in test [2], 21.9%; in [3], -1.5% (active); in test [4], 46.7%; in test [5], 24.3%; in test [6] it was 38.7%. The growth in [7] is 63.1%; in test [8] it was 87.7%; in test [9], 16.9%; in test [10] it was 54.2%.

Consider `C/C(=C(/c1ccc(O)cc1)c1ccc(OCCN2CCCC2)cc1)c1ccc(Cl)cc1`, for which the growth is -19.1% (active) in [1]; -52.3% (active) in test [2]; 62.5% in test [3]; 49.1% in [4]; 20.3% in test [5]; 46.9% in test [6]. The growth is 54.3% in test [7], -17.7% (active) in [8], -19.2% (active) in test [9] and -70% (active) in [10].

As for `CCN1C(=O)N(CC)C2C1NN=C1SC(c3ccccc3)=CC(=O)N12` (stereo not given), the growth in test [1] is 19.2%; in [2] it was -8.74% (active); in test [3] it was 14%; in test [4], 31.8%; in [5], 14.5%; in [6], 17.1%. For the same compound, the growth in [7] is 38.2%; in [8], 19.4%; in [9], 40.1%; in test [10], 59.5%.

With `COc1cc(CNC(=O)/C=C/c2ccccc2)ccc1OCC(=O)NO`, the growth in [1] is 101%; in test [2], 104%; in test [3], 85.3%; in test [4] it was 98.9%; in [5], 101%; in test [6], 91%. In addition, the growth in test [7] was 100%; in test [8], 92.3%; in test [9] it was 91.9%; in [10], 107%.

Take `COc1ccc2c(c1)oc1c3[nH]c4ccccc4c3c3c(c21)C(=O)N(O)C3=O`: the growth in test [1] was 50.5%; in [2], 38.3%; in test [3], 39.7%; in test [4], 32.6%; in [5] it was 15.7%; in test [6] it was 45.4%. In addition, the growth was -22.1% (active) in test [7], 12.4% in test [8], -76% (active) in [9] and 76.3% in [10].

Regarding `Cc1ccc(-c2cc(-c3cccc4ccccc34)n3c(n2)nc2ccccc23)cc1`, the growth in test [1] was 48%; in test [2] it was 73.4%; in test [3], 46.8%; in test [4], 53.5%; in test [5] it was 48.9%; in [6] it was 60.3%. Further, the growth is 40.9% in [7], 43.5% in test [8], 56.6% in [9] and 77% in test [10].

Turning to `O=C(CN1CCN(c2cc(=O)n(-c3ccccc3)c3ccccc23)CC1)Nc1ccc([N+](=O)[O-])cc1`, the growth was 95.1% in test [1]; 105% in test [2]; 88% in [3]; 87.1% in [4]; 93.9% in test [5]; 84.7% in [6]. Also, the growth in [7] was 74.1%; in test [8], 63.4%; in test [9], 89.3%; in [10] it was 101%.

Regarding `CC(C)(C)OC(=O)N1CCN(S(=O)(=O)/N=C2\NC(=O)NC2=C(Cl)Cl)CC1`, the growth in [1] is 10.9%; in [2] it was 106%; in [3] it was 99.9%; in [4], 81.1%; in [5], 90.6%; in test [6], 97.5%. The growth in [7] is 95.9%; in test [8], 96.3%; in test [9] it was 64.3%; in test [10], 85.7%.

As for `COc1ccc(C(=O)n2cc(C=O)c3ccccc32)cc1`, the growth in [1] is 87.9%; in test [2], 118%; in test [3] it was 99%; in test [4], 87.5%; in test [5], 93.9%; in test [6], 90.5%. Besides, the growth in test [7] is 98.1%; in [8], 81.6%; in [9], 76.2%; in test [10], 102%.

`CCCCCCNC(=O)Oc1ccc(/C(=C(/C)c2ccc(Cl)cc2)c2ccc(OCCN3CCCC3)cc2)cc1`: the growth in [1] is 0.291% (active); in [2] it was -17.7% (active); in test [3] it was 67.2%; in test [4], 45%; in test [5], 29.6%; in test [6] it was 37.5%. In addition, the growth was 14.9% in test [7], 20.8% in test [8], -98.6% (active) in test [9] and -49.4% (active) in [10].

On to `CC(C)(C)CC(C)(C)n1nnnc1C(Nc1ccccc1)c1cc2cccc3ccc4cccc1c4c32` (stereo not given), for which the growth is 78.5% in test [1]; 70.7% in [2]; 99.9% in test [3]; 95.1% in test [4]; 88.7% in [5]; 50.4% in [6]. In addition, the growth was 89.6% in test [7], 67.4% in [8], 85.1% in test [9] and 90% in test [10].

`CCn1c2ccc(/C=N/OCCCN(C)C)cc2c2cc(/C=N/OCCCN(C)C)ccc21`: the growth was -13% (active) in test [1]; -58.8% (active) in test [2]; 82.8% in [3]; 59.3% in [4]; -30.9% (active) in [5]; 32.4% in [6]. Also, the growth in test [7] was -95.6% (active); in test [8], 10.6%; in test [9] it was -91.8% (active); in test [10], -33.8% (active).

Consider `C[C@@H]1C[C@H]2C(=O)OCC(NC(=O)[C@H](Cc3cc(F)cc(F)c3)NC(=O)Nc3ccc(Cl)cc3F)C(=O)N3CCC[C@H]3C(=O)N3CCCC[C@H]3C(=O)N[C@@H](C)C(=O)N2C1` (stereo not given in full), for which the growth in [1] was 11.1%; in test [2], 15.6%; in test [3] it was 46.8%; in test [4], 24.4%; in [5], 28.8%; in test [6] it was 17.3%. Also, the growth in test [7] was -12.3% (active); in [8] it was 26.7%; in test [9], 4.29% (active); in test [10], 39.7%.

For the compound `Cc1ccc(NC(=O)c2cccc(CN3CCN(C)CC3)c2)cc1Oc1ccc(-c2[nH]nc3ncnc(N)c23)cc1`, the growth is 86.1% in test [1]; 5.69% (active) in test [2]; 66.8% in [3]; 81.9% in test [4]; 64.6% in test [5]; 72.9% in test [6]. In addition, the growth in test [7] is 76.7%; in [8], 73%; in test [9], 29.9%; in test [10], 72.9%.

For the compound `O=C1Nc2ccc(Cl)cc2/C1=C/c1ccc(OCc2ccc(F)cc2)cc1`, the growth was 87.8% in [1]; 99.4% in test [2]; 89.7% in test [3]; 99.1% in test [4]; 95.4% in [5]; 93.6% in test [6]. In addition, the growth in test [7] is 105%; in [8], 90.8%; in [9] it was 92.8%; in test [10] it was 96.3%.
